# About 37,000 (12%) of roughly 300,000 compounds were called active. For the sample, actives were picked, then their nearest neighbours and some compounds at random. Unmarked numbers belong to inactive results. No stated cut-off is given here; in the data, active means max response mostly above about 13% (no sharp cut-off); inactive means mostly below about 14%.
# Assay: Cycloheximide Counterscreen for Small Molecule Inhibitors of Shiga Toxin; further: read at 38.3 µM for the half of the compounds with a filed dose; 0% is about no effect
# Details: cell reporter, cycloheximide protein synthesis inhibition counterscreen; hits give high values
row,Structure (SMILES),max response
1,Cc1cccn2c(CN(C)C3CCCc4ccccc43)c(C(=O)N3CCOCC3)nc12 (stereo not drawn),-3.53%
2,O=C1CCCN2N=C(SCC(=O)Nc3ccc(Br)cc3)SC2=N1,7.4%
3,COc1ccc(-c2noc(COc3ccc(Cl)c(C)c3)n2)cc1,8.61%
4,O=C(NC(Cc1ccccc1)C(=O)O)/C(=C\c1ccccc1)NC(=O)c1ccco1 (stereo not drawn),-3.05%
5,O=C(Nc1ccccc1N1CCCCC1)c1ccc2nccnc2c1,-1.32%
6,CCOc1ncccc1C(=O)OCc1cn2cc(Cl)ccc2n1,9.62%
7,O=C(Nc1ccccc1)c1ccc(NC(=O)c2cccs2)cc1,-4.38%
8,CCN1CCC2(CC1)N=C(c1ccc(F)cc1)C(=S)N2C(=O)c1ccc(C)cc1,-0.381%
9,O=C(COc1cc2oc(=O)c3c(c2cc1Cl)CCC3)NCCCN1CCOCC1,6.01%
10,Fc1cccc(Cl)c1CSc1ccc(-c2ccco2)nn1,39% (active)
11,CCS(=O)(=O)Nc1cccc(-c2cc(-c3ccccc3)c3cc(C)ccc3n2)c1,-0.522%
12,Cc1cc2[nH]ncc2cc1NC(=S)NC(=O)c1ccccc1,16.5% (active)
13,O=C(c1ccccc1)N1CCN(C(=O)c2cc3nc(-c4ccccc4)cc(C(F)(F)F)n3n2)CC1,-1.97%
14,O=C(NCc1ccccn1)Nc1ccc(F)cc1,-3.36%
15,Cc1ccc2c(c1)N(CC(=O)N1CCOCC1)C(=O)CO2,-3.08%
16,CCn1nccc1C(=O)Nc1ccc(Cl)c(Cl)c1,35.7% (active)
17,C=CCOc1ccc(/C=C2\SC(=S)N(CCC(=O)O)C2=O)cc1,-2.97%
18,O=C(Nc1ccccc1Cl)Nn1cnnc1,6.34%
19,CCOc1cccc(NC(=O)Cn2nc(-c3ccc4c(c3)OCCO4)ccc2=O)c1,-1.26%
20,O=C(COc1ncnc2c(Cl)cc(Cl)cc12)N1CCN(S(=O)(=O)c2ccccc2)CC1,4.8%
21,O=C(O)CCN=C1CCc2ccccc2N1,-2.89%
22,CCOC(=O)CSc1nc2ccc(C)cc2n2cnnc12,7.14%
23,C=CCNC(=O)c1ccccc1NC(=O)c1ccc(Cl)c(S(=O)(=O)Nc2cccc(C)c2C)c1,1.27%
24,COc1ccc(C(C(=O)NC2CCCCC2)N(C(=O)c2snc(C(N)=O)c2N)c2ccccc2OC)cc1 (stereo not drawn),-4.3%
25,O=c1c2cc([N+](=O)[O-])ccc2nc2n1CCC2,-3.29%

row,Structure (SMILES),max response
1,Cc1occc(=O)c1OCc1ccc(F)cc1,5.09%
2,CC(C)=C(NC(=O)c1ccco1)C(=O)NCCc1nc2ccccc2[nH]1,-2.53%
3,C/C(=N\Nc1nncc2ccccc12)c1ccc(Cl)c([N+](=O)[O-])c1,17.3% (active)
4,COC(=O)c1ccc(NC(=O)CSc2nncn2-c2cccnc2)cc1,3.92%
5,COc1ccc(S(=O)(=O)Nc2cccc3cccnc23)c(N)c1,23.5%
6,Cn1sc(NC(=O)c2ccccc2)nc1=O,9.66%
7,COc1ccc(/C=C2\SC(=O)N(CCC(=O)NCCCn3ccnc3)C2=O)cc1,18.8% (active)
8,Cc1nc(NC(=O)C2CCCCC2)sc1C,40.1% (active)
9,CC(=O)Nc1ccc(S(=O)(=O)Nc2ccc(-c3ccc4nnc(C)n4n3)cc2)cc1,-1.66%
10,Cc1ccc(N(C)C(=O)Oc2cccc3ccc(C)nc23)cc1,-4.01%
11,COc1ccc([N+](=O)[O-])cc1N(CC(=O)Nc1ccccc1C(=O)N1CCOCC1)S(C)(=O)=O,-2.31%
12,CC(C)CC(=O)N1CCN(Cc2ccccc2Br)CC1,-2%
13,COc1ccc2ccccc2c1/C=N/NC(=O)c1cc(C)[nH]n1,-1.72%
14,COc1ccc(-c2nonc2NC(=O)c2oc3ccc(F)cc3c2C)cc1OC,4.29%
15,CC(=O)Nc1cccc(NC(=O)c2c(-c3ccccc3)noc2C)c1,-1.94%
16,CCOc1ccc(OCc2cccc(C(=O)N(CC)CC)c2)cc1,47.9% (active)
17,Cn1c(CC(=O)Nc2ccccc2)nnc1SCC(=O)c1ccccc1,3.65%
18,CC1CCN(CCC(=O)Nc2ccccc2)CC1,1.18%
19,COc1ccc(C(=O)N2CCCC(C(=O)c3ccccc3OC)C2)cc1OC (stereo not drawn),9.55%
20,COc1ccc(C(C)C)cc1S(=O)(=O)Nc1ncn[nH]1,-4.29%
21,NC(=O)c1ccc(Nc2ccc3c(c2)CCC3)c([N+](=O)[O-])c1,-2.88%
22,COc1ccc(C2CC(c3ccc([N+](=O)[O-])cc3)=NN2C(C)=O)cc1 (stereo not drawn),24.5% (active)
23,CCN(CC)CCN1C(=O)C(=O)/C(=C(/O)c2ccccc2)C1c1ccccc1F (stereo not drawn),-1.86%
24,C=CCNC(=O)/C=C/c1ccc(C(C)C)cc1,57.7% (active)
25,COc1ccccc1C(=O)Nn1c(-c2cccs2)nc2ccccc2c1=O,2.63%

row,Structure (SMILES),max response
1,CCc1c(O)nc(SCC(=O)N2CCCCC2)n(-c2ccccc2C)c1=O,-1.43%
2,COc1ccc(-n2nnnc2SCC(=O)NCc2cccs2)cc1,-3.1%
3,CCOc1ccc(NC(=O)Nc2ccc(N(C)C(C)=O)cc2)cc1,-1.58%
4,CC(C)(C)c1ccc(SCCc2ccncc2)cc1,12.3% (active)
5,C=CCN(c1ccc(C(=O)Nc2cc(C)cc(C)c2)cc1)S(C)(=O)=O,12.7% (active)
6,O=C(/C=C/c1ccc([N+](=O)[O-])cc1)NCCSCc1ccco1,9.78%
7,O=C1CSC2=NCN(c3ccccc3)CN12,1.46%
8,O=C(NCC1CCCO1)C1CCN(C2CCN(C(=O)C3CCCCC3)CC2)CC1 (stereo not drawn),-2.3%
9,O=C(/C=C/c1ccc(Cl)cc1Cl)NCc1ccco1,34.8% (active)
10,COC(=O)c1ccccc1NC(=O)CSc1nnnn1C,3.16%
11,CCOC(=O)C1=C(N)N(c2ccc(C)cc2)C2=C(C(=O)CCC2)C1c1cccs1 (stereo not drawn),5.25%
12,Cc1occc(=O)c1OCc1c(Cl)cccc1Cl,0.434%
13,Cc1ccc2nc(C)c3c(c2c1)N(c1ccccc1)CC3,-1.78%
14,CC(=O)Nc1ccc(S(=O)(=O)NC2Cc3ccccc3C2)cc1,-1.22%
15,COc1cc(OC)cc(-c2nnc(SCC(=O)Nc3ccc(C(=O)O)cc3)s2)c1,-1.06%
16,CCc1nccn1CCC(=O)N1CCCC(N2CCN(c3ccccc3F)CC2)C1 (stereo not drawn),15.2%
17,C1=C(CCNc2ncnc3c2cnn3-c2ccccc2)CCCC1,34.6% (active)
18,O=C(NCCc1ccc(Cl)cc1)C1CCCN1C(=O)NCc1ccccc1 (stereo not drawn),-1.54%
19,CN(C(=O)CSc1nncc2ccccc12)C1CCCCC1,30.4% (active)
20,O=C(CCSc1ccccc1)NCCSc1ccccn1,-3.74%
21,O=C(NCCCc1ccccc1)C1CCC(=O)N(CCc2ccc(Cl)cc2)C1 (stereo not drawn),12% (active)
22,COc1ccc(-c2csc(NC(=O)COC(=O)c3ccc(Br)o3)n2)cc1,33.7% (active)
23,CN(C(=O)COc1ncnc2c1cnn2-c1ccccc1)C1CCCCC1,2.25%
24,O=C(NNC(=O)c1csc(-c2cccnc2)n1)Nc1ccc(Cl)cc1,1.7%
25,CN1CCN(S(=O)(=O)c2ccc(NC(=O)c3ccco3)cc2)CC1,12%

row,Structure (SMILES),max response
1,O=C(Nc1ccccc1F)C1C2C=CC3(O2)C1C(=O)N(c1cccnc1)C3C(=O)NC1CCCCC1 (stereo not drawn),41.8% (active)
2,N#Cc1ccsc1NC(=O)CN1CCN(S(=O)(=O)c2cc(Cl)ccc2Cl)CC1,-2.08%
3,CCN1/C(=C/c2ccc3ccc(C)cc3[n+]2CC)Sc2ccccc21,11.9% (active)
4,Cc1cccc(NC(=O)N(Cc2cc3cc(C)cc(C)c3[nH]c2=O)CC2COCCO2)c1 (stereo not drawn),-3.44%
5,CCCCCc1ccc(-c2ccc(OCC)cc2)nc1,15.6% (active)
6,Cc1ccccc1OC/C(O)=C(\C#N)c1nc2ccccc2[nH]1,0.892%
7,COc1cc(/C=C(\C#N)c2nc3c(s2)CC(C)CC3)ccc1O (stereo not drawn),26.5% (active)
8,N#C/C(=C/c1cccc([N+](=O)[O-])c1)c1nnc2n1CCCCC2,-4.02%
9,O=C(Cn1cnc([N+](=O)[O-])n1)NCCc1ccccc1,6.14%
10,CC(C)(C)NS(=O)(=O)c1ccc(NC(=O)C2CCCO2)cc1 (stereo not drawn),-3.65%
11,C#CCOc1ccc(/C=C2/C(=O)ON=C2C)cc1OCC,3.92%
12,CC1(C)NC(=O)N(CC(=O)Nc2cc(C(F)(F)F)cc(C(F)(F)F)c2)C1=O,-1.59%
13,Cc1ccc(Cn2ccc(NC(=O)C3C4CCC(C4)C3C(=O)O)n2)cc1 (stereo not drawn),1.94%
14,C=CCC1(CC=C)CCCN1C(=O)c1cc(COc2ccc(-n3cncn3)cc2)on1,7.87%
15,COCCNC(=O)CN(Cc1ccco1)C(=O)CCC(=O)Nc1nccs1,-7.71%
16,CCOc1cc(CN2CCCC(CO)(Cc3ccc(F)cc3F)C2)ccc1OC (stereo not drawn),-0.883%
17,COc1ccccc1C(=O)Nc1cccc(C(=O)N2CCOCC2)c1,-2.39%
18,CN(Cc1ccccc1)CC(O)COc1ccc(CNCc2cc3ccccc3s2)cc1 (stereo not drawn),-1.23%
19,CCc1ccc(/C=C2\SC(N3CCOCC3)=NC2=O)cc1,17.2%
20,O=C(NCc1cccc(CNC(=O)Nc2cccc(O)c2)c1)Nc1cccc(O)c1,-1.08%
21,CCCC(=O)Nc1c(O)c2ccccc2[nH]c1=O,-3.15%
22,Cc1ccc(S(=O)(=O)NCc2ccc(C(=O)NC3CCC(C)CC3)cc2)cc1 (stereo not drawn),-10.9%
23,COC(=O)c1sccc1NC(=S)Nc1ccc(C)cc1,25.3%
